What all share (test): NCI-60 one-dose screen, 48 h (100 = growth as untreated, 0 = no growth, -100 = all killed)
What all share (conditions): 10 µM unless noted

The subject of assay [1] is SK-MEL-2 melanoma.
For assay [2], the system named is EKVX NSCLC.
In assay [3] the test system is SN12C renal.
Assay [4] has as its system UO-31 renal.
Assay [5] concerns TK-10 renal.
Assay [6] concerns ACHN renal.
For assay [7], the system named is CAKI-1 renal.
The subject of assay [8] is A498 renal.
Assay [9] concerns CCRF-CEM leukemia.
Assay [10] relates to MOLT-4 leukemia.
Assay [11] concerns SR leukemia.
For assay [12], the system named is RPMI-8226 leukemia.
Assay [13] deals with OVCAR-8 ovarian.
Assay [14] relates to OVCAR-5 ovarian.
The subject of assay [15] is OVCAR-4 ovarian.
Assay [16] relates to SK-OV-3 ovarian.
The test system of assay [17] is IGROV1 ovarian.
The subject of assay [18] is OVCAR-3 ovarian.
Assay [19] has as its system HS 578T breast.
In assay [20] the test system is NCI/ADR-RES ovarian.

This is part of a sample that, as a whole, favours compounds with a hit. Of some 83,000 tested, about 20% had one in any assay.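 Growth was measured after 48 h exposure to one concentration of compound in 96-well plates. Values under 10 count as active.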 Unmarked numbers belong to inactive results. The source made the active and inactive calls.

On to `CCCOS(=O)(=O)c1ccccc1`, for which the growth in [1] was 114%; in assay [2] it was 110%; in assay [3] it was 103%; in [4], 83.3%; in assay [5], 102%; in assay [6], 102%. Besides, the growth in assay [7] is 91.8%; in [8], 100%; in assay [9] it was 6.52% (active); in assay [10], 107%; in assay [11], 108%; in assay [12], 71.2%. Also, the growth in [13] was 104%; in [14], 93%; in assay [15], 123%; in assay [16], 91.9%; in assay [17] it was 104%; in assay [18], 107%. Besides, the growth was 126% in assay [19] and 110% in [20].

Turning to `O=C(Nc1ccc(Cl)c(Cl)c1)OCc1ccco1`, the growth in assay [1] was 28.9%; in [2] it was 56.9%; in [3] it was 48.8%; in assay [4], 36.1%; in assay [5], 58.2%; in [6], 32.5%. Besides, the growth in [7] is 25.4%; in [8] it was 71.5%; in [9] it was 39.3%; in assay [10], 34.1%; in assay [11] it was 25.7%; in [12] it was 51.3%. The growth in [13] was 47.1%; in assay [14] it was 76.5%; in assay [15], 64%; in [16], 83.3%; in [17], 52.7%; in [18], 47%. The growth was 20.5% in [19] and 34.4% in [20].

As for `CCOc1ccc(C(C[N+](=O)[O-])Sc2ccccc2N)cc1` (centres undefined), the growth was 98.7% in assay [1]; 66.9% in [2]; 65% in [3]; -62.9% (active) in [4]; 106% in assay [5]; 55.4% in assay [6]. Besides, the growth in [7] was 64.6%; in [8], 109%; in assay [9], 30.3%; in assay [10], 4.52% (active); in assay [11] it was 4.9% (active); in [12] it was 6.92% (active). The growth in assay [13] is 53.5%; in assay [14] it was 81.9%; in assay [15], 83.1%; in [16] it was 72.6%; in [17], -34.9% (active); in [18] it was 32.2%. The growth in assay [19] is 43.6%; in [20], 72.6%.

Take `CCCOC(=O)c1nc(N(CC2CCCCC2)C(=O)NC)sc1/N=C/c1ccccc1`: the growth is -0.0368% (active) in [1]; 9.94% (active) in [2]; 15% in assay [3]; 23.9% in assay [4]; 52.5% in assay [5]; 17.4% in assay [6]. Also, the growth in [7] was 31.7%; in [8] it was 63.5%; in assay [9], 2.45% (active); in assay [10], 3.07% (active); in assay [11] it was -17.2% (active); in assay [12], -48.2% (active). Also, the growth in assay [13] was 29%; in [14] it was 40%; in assay [15], 35.1%; in assay [16], 24.7%; in assay [17], 19.4%; in [18], 4.38% (active). Also, in assay [20], the growth was -14% (active).

Turning to `OC(CSc1ccccc1)CN1CCN(c2ccc(Cl)cc2)CC1` (centres undefined), the growth was 98.5% in [1]; 95.2% in assay [2]; 94.4% in [3]; 84.8% in [4]; 101% in assay [5]; 97.9% in assay [6]. The growth in assay [7] was 88.1%; in assay [8], 82.1%; in assay [9], 86%; in assay [11] it was 86.6%; in assay [12], 81.4%; in [13], 99.6%. The growth is 92.1% in [15]; 110% in [16]; 114% in assay [17]; 121% in assay [18]; 115% in assay [19]; 89.1% in assay [20].

As for `CC1C(c2ccccc2)OCCN1C(=S)Nc1ccc(S(=O)(=O)N2CCCCC2)cc1` (centres undefined), the growth was 104% in [1]; 92.1% in assay [2]; 96.1% in assay [3]; 94.5% in assay [4]; 116% in assay [5]; 96.4% in assay [6]. The growth in [7] was 36.4%; in assay [8], 99.3%; in assay [9], 81%; in assay [10], 99.5%; in assay [12], 80.4%; in assay [13], 92.5%. The growth in [14] was 87.9%; in [15], 106%; in assay [16], 110%; in assay [17], 106%; in [18], 114%; in [19], 85.8%.

`CCC1C[N+]2=C(c3cc(OC)c(OC)cc3CC2)c2c1cc1n2CCc2cc(OC)c(OC)cc2-1` (centres undefined): the growth was -1.15% (active) in [1]; 57.9% in [2]; 32.7% in assay [3]; 90.3% in assay [4]; 82.9% in [5]; 96.9% in assay [6]. Besides, the growth in [7] was 87%; in [8], 75%; in assay [10] it was 41.5%; in [12], 11.6%; in assay [13] it was 32.4%; in assay [15], 14.7%. The growth was 94.9% in assay [16], 10% in [18] and 42.4% in assay [19].

As for `CCCCCCCCCCCC[n+]1ccc2ccccc2c1`, the growth in [1] is -24.7% (active); in assay [2], -4.82% (active); in assay [3], -18.4% (active); in assay [4], -23.8% (active); in [5], -46.7% (active); in assay [6], 13%. Besides, the growth in [7] was 40.9%; in [8], 77.6%; in assay [10] it was -25.9% (active); in assay [11] it was -29.7% (active); in assay [12], -53.7% (active); in assay [13], -37% (active). Further, the growth is 7.35% (active) in assay [14]; -17.2% (active) in assay [15]; -26.2% (active) in assay [16]; -51.9% (active) in assay [17]; -70.3% (active) in assay [18]; 15.1% in assay [19]. Also, the growth in assay [20] was 54.2%.

Source of the values: PubChem BioAssay (NCI).
